Structures are written as SMILES. The panel holds about 83,000 compounds, 20% with a hit somewhere; the sample as a whole holds those more often.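 Results are percent growth after 48 hours of single-concentration exposure. 100 means growth as in untreated cells, lower positive values show inhibition; negative values down to -100 show cell death.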 The source made the active and inactive calls. Rule for the calls: active = growth percent below 10; inactive = the rest.

This experiment relates to HL-60(TB) leukemia. The experiment can be described thus: NCI-60 one-dose screen, 48 h (100 = growth as untreated, 0 = no growth, -100 = all killed). Particulars: 10 µM unless noted.
On to `CCc1ccc(NC(=O)N[C@@H](Cc2cccc(F)c2)C(=O)N[C@@H]2C(=O)N3CCC[C@H]3C(=O)N3CCCC[C@H]3C(=O)N[C@@H](CO)C(=O)N3C[C@H](C)C[C@H]3C(=O)O[C@H]2C)c(F)c1`, for which the growth was 13.3% (inactive). With `Nc1nc(-c2cccc([N+](=O)[O-])c2)c(N=Nc2ccccc2[N+](=O)[O-])s1`, the growth was 96.5% (inactive).

On to `Cn1cc(-c2cc(N)n3nc(-c4cn(C)c5ccccc45)cc3n2)c2ccccc21`, for which the growth was 11.6% (inactive). The result for `COc1ccc(-c2cc(-c3cccc4ccccc34)n3c(n2)nc2ccccc23)cc1OC` reads -7.71% (active); that for `NC(=O)c1cc(-c2ccc3ncnc(N4CCc5cc(F)c(Cl)cc54)c3c2)cnc1N`, -4.97% (active); that for `CCOC(=O)c1c(NC(=O)c2cccc(C(F)(F)F)c2)sc2c(CN3CCN(C)CC3)c(O)ccc12`, -31% (active). With `CNC(=O)c1cc(N2CCc3cc(NC(=O)Nc4ccc(Cl)c(C(F)(F)F)c4)ccc32)ccn1` the figure was 50.3% (inactive); with `COc1cc2oc(-c3cccc(NC(=O)c4cc(NC(=O)[C@H](C)N)ccc4Cl)c3)cc(=O)c2c(OC)c1OC`, 97.2% (inactive); with `CN1CCN(c2ccc(Nc3nc(NCCCNS(=O)(=O)c4ccccc4)c4sccc4n3)cc2)CC1`, -32.9% (active). The result for `NC(=O)c1cccc(C#CCNC[C@H]2C[C@@H](n3ccc4c(Cl)ncnc43)[C@H](O)[C@@H]2O)c1` reads 102% (inactive); that for `O=C(/C=C/c1cccc(C(F)(F)F)c1)Nc1cccc(C(F)(F)F)c1`, 38.3% (inactive); that for `O=C1[C@@H]2Cc3c([nH]c4ccccc34)[C@@H](c3ccc(Cl)cc3)N2C(=O)CN1C1CCN(Cc2ccccc2)CC1`, -9.39% (active).

With `CN(C)C(=O)c1cc(-c2ccc3ncnc(NCc4ccccc4)c3c2)cnc1N`, the growth was 116% (inactive).

For the compound `Brc1cccc(/C=N/Nc2nc(N/N=C/c3cccc(Br)c3)nc(N3CCOCC3)n2)c1`, the growth is -10.2% (active). As for `COc1cc(/C=N/n2cnc3oc(-c4ccccc4)cc3c2=N)cc(CN2CCOCC2)c1O`, the growth was 88.9% (inactive).

For `CCn1c(SCC(=O)Nc2cccc(C(=O)/C=C/c3ccc(C)cc3)c2)nc2ccccc2c1=O`, the growth was 92% (inactive). With `Cc1cc(Cl)cc(NS(=O)(=O)c2ccc(-c3cnc(C4CC4)o3)cc2)c1` the figure was -4.23% (active); with `Clc1ccc2oc3c(OCCCn4ccnc4)c4ccccc4nc3c2c1`, 73.1% (inactive); with `COc1ccc(CNS(=O)(=O)/N=C2\NC(=O)NC2=C(Cl)Cl)cc1`, -11.1% (active).

Regarding `Clc1ccc2c(NCCCN3CCOCC3)c3oc4ccc(Cl)cc4c3nc2c1`, the growth was 67.7% (inactive). Regarding `Cc1cc(C)cc(NC2=C(Cl)C(=O)c3nc(C)ccc3C2=O)c1`, the growth is 34.5% (inactive). For the compound `CCO/C=N/C1=C(C#N)C(c2ccc(F)cc2)c2sc3c(C)cccc3c2O1` (stereo unspecified), the growth was -22.8% (active). The result for `Nn1c(=O)n(-c2cccc(C(F)(F)F)c2)c(=O)c2cc(-c3ccc(F)cc3F)ccc21` reads -45.9% (active); that for `Clc1ccc2[nH]cc(-c3nn4cc(-c5ccncc5)nc4s3)c2c1`, 89.8% (inactive); that for `Cc1ccc2c(n1)C(=O)C(Cl)=C(Nc1ccc(C#N)cc1)C2=O`, 17.4% (inactive). `Cc1csc(/N=C(N)/N=C(\N)c2cccc(Br)c2)n1`: the growth was 91.3% (inactive). Regarding `O=C(NNc1nc2cc(F)ccc2n2c(CN3CC4CNCC4C3)ccc12)c1cnccn1` (stereo unspecified), the growth is 0.485% (active). For the compound `O=C(Nc1ccc(Cl)c(C(F)(F)F)c1)Nc1ccc2c(ccn2C(=O)c2cccc(F)c2)c1`, the growth was 24.7% (inactive). For the compound `CCCCCCNC(=O)Oc1ccc(/C(=C(/C)c2ccccc2)c2ccc(OCCN3CCCCCC3)cc2)cc1`, the growth was -39.6% (active). As for `COC(=O)c1cccc(NC2=C(Cl)C(=O)C(C)=C(C)C2=O)c1`, the growth is 60.4% (inactive).

On to `Cc1ccc(-c2nnc3sc(C4=Cc5ccccc5OC=C4)nn23)cc1`, for which the growth is 85% (inactive).

In the case of `NC(=O)c1c(NC(=O)c2ccc(F)cc2F)sc2c1CCC(=O)C2`, the growth is 34.1% (inactive). With `O=S(=O)(Nc1ccc2c(c1)OC(F)(F)O2)c1ccc(-c2cnc(C3CC3)o2)cc1`, the growth was 3.85% (active). With `Cn1c2nc3ccccc3c-2cc2ccccc21` the figure was 41.6% (inactive); with `CCCCCCOC(=O)c1cc(-c2ccc(F)cc2)nc2ccccc12`, 77.8% (inactive). Take `O=C(NNc1nc2cc(F)ccc2n2c(CN3CC4(COC4)C3)ccc12)c1cnccn1`: the growth was -30.1% (active).
